Data: PubChem BioAssay AID1159580 (chemical genetic matrix, 2015)
Several values for one entry are separate records, joined by “and”; a condition that tells them apart may be missing. Equal values may be shown once. The campaign covered roughly 5,500 compounds. About 2,000 (36%) were called active. About 18% were inconclusive and are not listed. Rule as the data show it: active = normalized growth mostly below about 0.91 (no sharp cut-off); inconclusive = no clear call, values can overlap the other calls; inactive = mostly above about 0.92. The list shows a part of the results.

Assay: chemical genetic growth profiling, strain panel (AID 1159580);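 also: tested at 20 µM; growth read once vehicle control cultures reached saturation at 30 °C; 1 = growth at the plate median or of vehicle wells; lower values mean less growth of the strain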
Conditions: S. cerevisiae deletion strains, growth OD

Measured: normalized growth

CS(=O)(=O)c1ccc(C2=C(c3ccccc3)C(=O)OC2)cc1
inactive: locus YAL013W, strain DEP1, stronger effect = lower value 0.996 | locus YAL021C, strain ccr4, stronger effect = lower value 0.955 | locus YAL026C, strain drs2, stronger effect = lower value 0.985 | locus YAL030W, strain snc1, stronger effect = lower value 0.971 | locus YBL061C, strain skt5, stronger effect = lower value 0.972 | locus YBR009C, strain hhf1, stronger effect = lower value 0.959 | locus YBR021W, strain FUR4, stronger effect = lower value 0.986 | locus YBR023C, strain chs3, stronger effect = lower value 0.979 | locus YBR171W, strain sec66, stronger effect = lower value 0.983 | locus YBR229C, strain ROT2, stronger effect = lower value 1 | locus YBR231C, strain swc5, stronger effect = lower value 1 | locus YBR279W, strain paf1, stronger effect = lower value 0.987 | locus YCL011C, strain gbp2, stronger effect = lower value 0.975 | locus YCL016C, strain dcc1, stronger effect = lower value 0.98 | locus YCL029C, strain bik1, stronger effect = lower value 0.994 | locus YCL061C, strain MRC1, stronger effect = lower value 0.986 | locus YCL069W, strain vba3, stronger effect = lower value 0.976 | locus YCR088W, strain abp1, stronger effect = lower value 0.985 | locus YDL005C, strain med2, stronger effect = lower value 0.983 | locus YDL035C, strain GPR1, stronger effect = lower value 0.973 | locus YDL040C, strain nat1, stronger effect = lower value 0.984 | locus YDL074C, strain BRE1, stronger effect = lower value 0.929 | locus YDL101C, strain DUN1, stronger effect = lower value 0.99 | locus YDL134C, strain PPH21, stronger effect = lower value 1.01 | locus YDL185W, strain tfp1, stronger effect = lower value 0.963 | locus YDL192W, strain arf1, stronger effect = lower value 0.98 | locus YDR001C, strain nth1, stronger effect = lower value 0.985 | locus YDR069C, strain doa4, stronger effect = lower value 0.967 | locus YDR101C, strain arx1, stronger effect = lower value 0.995 | locus YDR137W, strain rgp1, stronger effect = lower value 1.02 | locus YDR150W, strain NUM1, stronger effect = lower value 0.991 | locus YDR159W, strain sac3, stronger effect = lower value 0.968 | locus YDR162C, strain NBP2, stronger effect = lower value 0.979 | locus YDR195W, strain ref2 0.963 | locus YDR297W, strain sur2, stronger effect = lower value 0.983 | locus YDR318W, strain mcm21, stronger effect = lower value 0.983 | locus YDR334W, strain swr1, stronger effect = lower value 0.968 | locus YDR335W, strain msn5, stronger effect = lower value 0.982 | locus YDR388W, stronger effect = lower value 0.991 | locus YDR392W, strain spt3, stronger effect = lower value 0.954 | locus YDR502C, strain sam2, stronger effect = lower value 0.983 | locus YEL003W, strain gim4, stronger effect = lower value 0.977 | locus YEL037C, strain rad23, stronger effect = lower value 0.992 | locus YEL061C, strain CIN8 (second series), stronger effect = lower value 0.97 | locus YEL061C, strain CIN8, stronger effect = lower value 0.984 | locus YER015W, strain faa2, stronger effect = lower value 0.98 | locus YER016W, strain bim1, stronger effect = lower value 0.985 | locus YER110C, stronger effect = lower value 0.988 | locus YER111C, strain swi4, stronger effect = lower value 0.978 | locus YER155C, strain BEM2 (second series), stronger effect = lower value 0.98 | locus YER155C, strain BEM2, stronger effect = lower value 1.04 | locus YER167W, strain BCK2, stronger effect = lower value 0.989 | locus YFR010W, strain ubp6, stronger effect = lower value 0.961 | locus YGL078C, strain dbp3, stronger effect = lower value 0.996 | locus YGL086W, strain mad1, stronger effect = lower value 0.983 | locus YGL167C, strain pmr1, stronger effect = lower value 0.971 | locus YGL173C, strain kem1, stronger effect = lower value 0.989 | locus YGL227W, strain vid30, stronger effect = lower value 0.969 | locus YGL240W, strain doc1, stronger effect = lower value 0.975 | locus YGL248W, strain PDE1, stronger effect = lower value 1 | locus YGL253W, strain hxk2, stronger effect = lower value 0.987 | locus YGR078C, strain PAC10, stronger effect = lower value 0.957 | locus YGR135W, strain pre9, stronger effect = lower value 0.979 | locus YGR229C, strain SMI1, stronger effect = lower value 0.971 | locus YGR252W, strain gcn5, stronger effect = lower value 0.967 | locus YHR013C, strain ard1, stronger effect = lower value 0.971 | locus YHR027C, strain rpn1, stronger effect = lower value 0.963 | locus YHR030C, strain SLT2, stronger effect = lower value 0.994 and 1.03 | locus YHR079C, strain IRE1 (second series), stronger effect = lower value 0.992 | locus YHR079C, strain IRE1, stronger effect = lower value 1.03 | locus YHR094C, strain hxt1, stronger effect = lower value 0.984 | locus YHR129C, strain ARP1, stronger effect = lower value 1 | locus YHR142W, strain chs7, stronger effect = lower value 0.984 | locus YHR200W, strain rpn10, stronger effect = lower value 0.969 | locus YIL066C, strain RNR3, stronger effect = lower value 1.01 | locus YIL073C, strain SPO22, stronger effect = lower value 0.936 | locus YIL125W, strain kgd1, stronger effect = lower value 0.999 | locus YIR030C, strain dcg1, stronger effect = lower value 0.987 | locus YJL092W, strain hpr5, stronger effect = lower value 0.984 | locus YJL095W, strain BCK1 (second series), stronger effect = lower value 0.977 | locus YJL095W, strain BCK1, stronger effect = lower value 0.951 and 1.01 | locus YJL115W, strain asf1, stronger effect = lower value 0.962 | locus YJL129C, strain trk1, stronger effect = lower value 0.978 | locus YJL134W, strain LCB3, stronger effect = lower value 0.998 | locus YJL154C, strain vps35, stronger effect = lower value 0.991 | locus YJL164C, strain tpk1, stronger effect = lower value 0.965 | locus YJL166W, strain qcr8, stronger effect = lower value 0.986 | locus YJL168C, strain set2, stronger effect = lower value 0.993 | locus YJL187C, strain SWE1 (second series), stronger effect = lower value 0.989 | locus YJL187C, strain SWE1, stronger effect = lower value 0.981 | locus YJR043C, strain POL32, stronger effect = lower value 0.955
